Source: PubChem BioAssay
Compounds with a hit are over-represented: about 4% of the library has one in this group of screens.
ROMK primary = modulates human ROMK potassium channel activity. 130,000 tested, 2% active. B-score at 10 µM. Tet-inducible ROMK, thallium flux fluorescence; actives lie on both sides. P48048. AID 1918;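 active means signal ratio slope over the read window, or its plate-corrected B-score, at least 3 SD from the plate mean, either direction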;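 further: B-score of the F/F0 ratio slope over 7 to 12 s after thallium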
Arbovirus anti = arbovirus infection inhibition; arbovirus infection cell-based antiviral screen; inhibition, % at 10 µM; 200,000 tested, 0.37% active; in the data active means inhibition above about 30%
Measles CPE = protection of cells from measles virus; Measles virus-infected cells, CPE protection, absorbance; protection (pct of control), % at 4 µM; 140,000 tested, 1.5% active; in the data active means protection mostly above about 24%, no sharp cut-off; inactive means mostly below about 26%
Cl transport mod = KCC2 (human) Cl- transport modulation | KCC2 cells, thallium flux FluoZin-2 fluorescence | B-score of Tl+ flux slope (higher = more flux/activation; lower = inhibition) at 10 µM | 190,000 tested, 2.2% active;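 active means thallium flux slope and its plate-corrected score both differing from the plate sample mean at a set confidence after two filtering rounds, in either direction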;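 further: slope of fluorescence scaled to starting intensity during 10 to 20 s after thallium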
HSV replic up = HSV replication enhancement; maximum fold increase; AID 1956; 220,000 tested, 0.005% active; HSV replication augmentation in cells, fold increase; in the data active means maximum fold increase above about 1.5; tested in PC3 cells
Numbers stand for hits.

For O=C(c1cn[nH]c1)c1cc(F)ccc1O the results were ROMK primary inactive, Arbovirus anti inactive, Measles CPE 42, Cl transport mod inactive and HSV replic up inactive.
For CC(C)(C)C(=O)NC1(C(F)(F)F)NC(=O)N(c2ccccc2F)C1=O (centres undefined) the results were Cl transport mod inactive and HSV replic up inactive.
For O=C(Nc1nc(-c2cc(F)ccc2F)cs1)c1ccccn1 the results were ROMK primary 1.3, Arbovirus anti inactive, Cl transport mod 7.4 and HSV replic up inactive.
`O=C(NCCc1ccccc1)c1ccc(CS(=O)(=O)Cc2ccccc2F)o1` gave ROMK primary inactive, Arbovirus anti inactive, Measles CPE inactive, Cl transport mod inactive and HSV replic up inactive.
Brc1ccc(-c2noc3c2-c2nc(-c4ccccc4)sc2CC3)cc1 was read as HSV replic up inactive.
Screening Cc1nc2ccccc2c(=O)n1/N=C/c1ccccc1O returned ROMK primary inactive, Cl transport mod inactive and HSV replic up inactive.
Screening CS(=O)(=O)N(C(=O)NC(=O)NC12CC3CC(CC(C3)C1)C2)C1CCCCC1 returned ROMK primary inactive, Arbovirus anti inactive, Cl transport mod inactive and HSV replic up inactive.
Cc1ccc(NC2c3ncccc3C(=O)N2C2CCCCC2)cc1C (centres undefined) was read as ROMK primary inactive, Arbovirus anti 40, Measles CPE inactive and HSV replic up inactive.
`CCCOc1ccc(/C=C/C(=O)Nc2ccc([N+](=O)[O-])cc2)cc1` gave Arbovirus anti inactive and Measles CPE 51.1.
Screening Fc1ccc(NC(=S)N2CCN(c3ncccn3)CC2)cc1 returned ROMK primary inactive, Arbovirus anti inactive, Cl transport mod inactive and HSV replic up inactive.
`COC(=O)c1cc(NC(=O)c2cccc(Cl)c2)c(=O)oc1/C=C/Nc1cc(C)cc(C)c1` gave ROMK primary -5.85, Arbovirus anti inactive, Cl transport mod inactive and HSV replic up inconclusive.
Screening COc1cc(NC(=O)CN2CCC(Cc3ccccc3)CC2)c(C)cc1[N+](=O)[O-] returned ROMK primary inactive, Arbovirus anti inactive, Measles CPE 69.5, Cl transport mod inactive and HSV replic up inactive.
Screening CN(C)S(=O)(=O)c1ccc(NS(=O)(=O)/C=C/c2ccccc2)cc1 returned Arbovirus anti inactive, Measles CPE 44, Cl transport mod inactive and HSV replic up inactive.
CC(=O)N1CCc2ccc(NC(=O)c3c(-c4c(Cl)cccc4Cl)noc3C)cc21 was read as HSV replic up inactive.
CCOc1ccc(-c2cc3nc(C4CCN(C(=O)OC(C)(C)C)CC4)c(C(=O)O)cn3n2)cc1 was read as Arbovirus anti 50, Measles CPE inactive, Cl transport mod inactive and HSV replic up inactive.
Screening Oc1ccc(NC(=S)N=Nc2c(O)[nH]c3ccccc23)cc1 returned ROMK primary inactive, Arbovirus anti inactive, Cl transport mod inactive and HSV replic up inactive.
`COc1cc(C(C[N+](=O)[O-])c2c(-c3ccccc3)cc3ccccn23)cc(OC)c1OC` (centres undefined) gave ROMK primary inactive, Arbovirus anti inactive, Measles CPE inactive and Cl transport mod inactive.
`CCSc1nc2c(sc3nc(C)cc(C)c32)c(=O)[nH]1` gave Arbovirus anti 36.6 and Measles CPE inactive.
Screening COCCCNc1nc2nonc2nc1N1CCC(C(C)N2CCOCC2)CC1 (centres undefined) returned ROMK primary inactive, Arbovirus anti inactive, Cl transport mod inactive and HSV replic up inactive.
Screening O=C(O)CC(NC(=O)C(c1ccccc1)c1ccccc1)c1ccco1 (centres undefined) returned Arbovirus anti inactive, Measles CPE inactive, Cl transport mod inactive and HSV replic up inactive.
Screening Cc1cc(/C=C2/NC(=O)N(c3ccccc3)C2=O)c(C)n1C(C)C returned ROMK primary inactive, Arbovirus anti inactive, Measles CPE 55.0, Cl transport mod inactive and HSV replic up inactive.
`Cn1cccc1/C=C1\SC(=Nc2ccccc2)NC1=O` gave Cl transport mod inactive and HSV replic up inactive.
Screening O=C(Nc1ccc(S(=O)(=O)Nc2nccs2)cc1)c1ccc(S(=O)(=O)N2CCOCC2)cc1 returned ROMK primary inactive, Arbovirus anti inactive, Measles CPE 66.8, Cl transport mod inactive and HSV replic up inactive.
Screening O=C(CSCc1ccc(Cl)cc1)Nc1cccc(C(=O)Nc2ccccc2C(=O)O)c1 returned Arbovirus anti 36.2, Measles CPE inactive, Cl transport mod inactive and HSV replic up inactive.
For CC(=O)c1c(N2CCN(Cc3ccccc3)CC2)[nH]c(-c2ccccc2)nc1=S the results were ROMK primary 7.5, Arbovirus anti inactive, Measles CPE inactive, Cl transport mod 45 and HSV replic up inactive.
For CC1CCCC(C)N1C(=O)CSc1nnc(-c2c[nH]c3ccccc23)o1 (centres undefined) the results were ROMK primary inactive, Arbovirus anti inactive, Measles CPE inactive and HSV replic up inactive.
Screening COc1ccc2occ(NC(C)=O)c2c1 returned ROMK primary inactive, Arbovirus anti inactive, Measles CPE 42.2, Cl transport mod inactive and HSV replic up inactive.
For COC(=O)CCN(C(=O)c1ccc(N2CCCC2)c([N+](=O)[O-])c1)c1ccccn1 the results were ROMK primary inactive, Arbovirus anti inactive, Cl transport mod inactive and HSV replic up inactive.
Screening C=CCOC(=O)C1=C(C)NC(=O)NC1c1ccc(OC(=O)c2ccco2)c(OC)c1 (centres undefined) returned ROMK primary inactive, Arbovirus anti inactive, Measles CPE inactive, Cl transport mod -3.27 and HSV replic up inactive.
Screening CC(=O)N1CCc2cc(N=NC3=C(O)CC(C)(C)CC3=O)ccc21 returned ROMK primary inactive, Arbovirus anti inactive, Cl transport mod inactive and HSV replic up inactive.
`Cn1c(=S)n(CCC(=O)O)c2ccccc21` gave ROMK primary inactive, Arbovirus anti inactive, Cl transport mod inactive and HSV replic up inactive.
For CCC(=O)N1c2ccc(S(=O)(=O)CCC(=O)Nc3nccs3)cc2CC1C (centres undefined) the results were ROMK primary 5.6, Arbovirus anti inactive, Measles CPE inactive and HSV replic up inactive.
`COc1ccc(CNC(=O)c2cc3c(s2)CN(Cc2ccccc2)C3)cc1` gave ROMK primary inactive, Arbovirus anti inactive, Cl transport mod inactive and HSV replic up inactive.
Screening Oc1c(Br)cc2oc3c(c2c1CNCc1ccccc1)CCCC3 returned ROMK primary 2.88, Arbovirus anti inactive, Measles CPE inactive, Cl transport mod inactive and HSV replic up inactive.
For CSC(=S)N/N=C/c1ccccc1 the results were ROMK primary 6.17, Arbovirus anti inactive, Cl transport mod 170 and HSV replic up inactive.
Screening Cc1ccc(NC(=O)CC2S/C(=N/N=C/c3c[nH]c4ccccc34)NC2=O)cc1 (centres undefined) returned ROMK primary inactive, Arbovirus anti inactive, Measles CPE inactive, Cl transport mod inactive and HSV replic up inactive.
Cc1cc(NC(=O)CSc2nc3sc4c(c3c(=O)n2C)CCCC4)no1 was read as Arbovirus anti inactive, Measles CPE 33 and Cl transport mod inactive.
O=S(=O)(CCN1CCSCC1)c1ccccc1 was read as Cl transport mod inactive and HSV replic up inactive.
